From PubChem
This excerpt belongs to a sample that is enriched for hits.
Dicer processing: inhibitors of Dicer pre-microRNA processing, primary screen, biochemical, cat-ELCCA, chemiluminescence; Endoribonuclease Dicer (Homo sapiens), Q9UPY3; cat-ELCCA pre-miR-21 Dicer processing; hits give high values; z-score at 25 µM; hit rate 6% among 47,000; AID 1347074, 2019; in the data active = z-score above about 3, passing the limit was not always enough;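 note: plate controls were vehicle for no effect and no enzyme for full effect; higher signal means more uncleaved substrate so more Dicer inhibition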
Active calls of the source: *.

SMILES	Dicer processing
Cn1cnnc1SCCC(=O)Nc1ccccc1	-0.17
Cc1ccc(S(=O)(=O)Nc2cc(C)ccc2C)cc1	0.42
COc1ccc(C(=O)c2sc3nc(-c4ccc(OC)cc4)ccc3c2N)cc1	0.01
O=C1/C(=C/c2ccc(Cl)cc2)COc2ccc(F)cc21	-0.51
CCCCNc1nc2c(c(=O)n(C)c(=O)n2C)n1CC(O)COc1ccccc1 (centres undefined)	-0.53
Cc1ccc(S(=O)(=O)n2nc(C)cc2N)cc1	-0.94
O=C(CSc1ncc(Sc2ncccn2)c(-c2ccc(Cl)cc2)n1)c1ccc(Cl)cc1	-1.2
CN=C(C)/C(C(=O)OC)=C(/O)c1cc(C(F)(F)F)cc(C(F)(F)F)c1	0.27
Cc1cscc1S(=O)(=O)c1ccc(Cl)cc1	-1.28
O=C(NNc1c(Cl)cncc1Cl)C(c1ccccc1)c1ccccc1	2.69
COc1ccc(S(=O)(=O)NCCCC(=O)O)cc1	3.15*
CCS(=O)(=O)Nc1ccc2c(c1)c1c(n2S(=O)(=O)CC)CC(C)(C)CC1=O	1.34
CN(NS(=O)(=O)c1ccc(Cl)c(Cl)c1)c1cccc(F)c1C#N	3.58*
COCCn1c(-c2ccccc2)nc(=S)c2c1CC(C)(C)OC2	-0.39
COCCOC(=O)C1=C(C)NC2=C(C(=O)CC(c3cccs3)C2)C1c1ccc(O)cc1 (centres undefined)	3.04*
COc1ccc(NC(=O)/C=C/c2ccc(Cl)cc2)cc1	-0.89
C=CCOC(=O)C1=C(C)N=C2SCCC(=O)N2C1c1cccc(F)c1 (centres undefined)	2.01
Cc1ccc(Nc2nc(-c3ccc(O)cc3)cs2)nc1	4.42*
C=C1COC(=O)N1c1ccccc1[N+](=O)[O-]	1.61
CCOC(=O)N1CCc2c(sc3[nH]c(=S)n(-c4ccc(Cl)cc4)c(=O)c23)C1	1.86
Cc1ccc(/C=N/NC(=O)Cn2nc3n(c2=O)-c2ccccc2SC3)o1	1.29
CCCCCCCOc1ccc(/C=C/c2c([N+](=O)[O-])c(=O)n(C)c(=O)n2C)cc1	1.61
Cc1cc(C)c2c(N)c(C(=O)c3ccccc3)sc2n1	-0.42
O=C(Oc1ccc2c(=O)ccoc2c1)c1ccc(Cl)cc1Cl	2.12
C=CCc1c(C)nc(SCC(=O)c2ccc(Cl)cc2)[nH]c1=O	0.24
SMILES	Dicer processing
CC(=O)N1CCN(c2nc3ccc(Cl)cc3s2)CC1	-1.11
CCOC(=O)c1c(NC(=O)C(C)Oc2ccc(OC)cc2)sc(C)c1C (centres undefined)	-2.32
Nc1c(C(=O)Nc2ccc(Cl)cc2)sc2nc3c(cc12)CCCCC3	0.82
O=C(Nc1ccc2c(c1)OCCO2)Nc1nnc(C2CC2)s1	2.11
CC(C)N(CCC#N)C(=S)Nc1ccc(S(=O)(=O)N2CCCCC2)cc1	-0.57
CC[n+]1c(/C=C/c2ccc(N(C)C)cc2)sc2ccccc21	0.65
CCOC(=O)c1cnc(Sc2ccc(Cl)cc2)nc1C(F)(F)F	-4.23
COc1ccccc1N(CC(O)COc1ccc(Cl)cc1)S(=O)(=O)c1ccccc1 (centres undefined)	0.31
COC(=O)c1ccc(C(=O)OC)nc1	3.85*
CNS(=O)(=O)c1cc(-c2nnc3c4ccccc4c(C)nn23)ccc1OC	1.56
CCCCN1CN=C(Nc2nc(C)c3cc(OCC)ccc3n2)NC1	1.2
CCCC1=C(C(=O)OCC)C(c2ccccc2F)n2c(nc3ccccc32)N1 (centres undefined)	0.12
O=C(O)c1ccccc1Sc1cc(C(=O)O)c(Sc2ccccc2C(=O)O)cc1C(=O)O	-0.1
O=C(Nc1cc(Cl)ccc1O)c1cccs1	1.34
COC(=O)c1ccc2ncccc2c1	-0.59
Cn1cnnc1SCc1cccc2ccccc12	2.3
c1ccc2c(CC3=NCCN3)cccc2c1	2.72
CC(C)(C)c1ccc(S/C(=C/C(=O)O)C(=O)O)cc1	-0.41
O=C1C=C(NCc2ccco2)CC(c2ccccc2)C1 (centres undefined)	1.18
COc1ccccc1N1CCN(S(=O)(=O)c2cccc3ccccc23)CC1	3.33*
Cc1cccc(C(=O)Oc2ccc3oc(=O)sc3c2)c1	5.55*
Cc1ccc(CSc2n[nH]c(=O)[nH]c2=O)cc1	-5.47
Cc1cc(C)c(S(=O)(=O)Oc2ccc(C3SCCS3)cc2)c(C)c1	-0.81
CN1C(=O)c2cccc3c(Br)c(N)cc(c23)C1=O	-1.03
Fc1ccc2c(c1)/C(=N/NC(=S)NCC1CCCO1)CCS2 (centres undefined)	-1.79
SMILES	Dicer processing
CCOC(=O)c1cnc(N2CCN(c3ncc(C(=O)OCC)c(C(F)(F)F)n3)CC2)nc1C(F)(F)F	-1.1
CCSCCOC(=O)C1=C(C)NC2=C(C(=O)CCC2)C1c1ccc(Cl)cc1 (centres undefined)	4.18*
COc1ccc(Nc2nc(NC(=O)Nc3ccc(Cl)cc3)n[nH]2)cc1	10.1*
O=C1c2ccc([N+](=O)[O-])cc2C(=O)N1CNc1cc(C(F)(F)F)cc(C(F)(F)F)c1	1.92
O=S(=O)(Nc1ccccc1N1CCOCC1)c1ccc(S(=O)(=O)c2ccccc2)s1	0.33
COc1ccc(NC(=O)Nc2nnc(C3CC3)s2)cc1OC1CCCC1	6.45*
Cc1ccc2c(c1)C(=O)C(=O)N2CCOc1ccc(C(C)(C)C)cc1	0.92
CCN(CC)c1ccc(Nc2nc(-c3ccc(O)cc3O)cs2)cc1	0.74
Cn1c(=O)c2c(nc(NCCCO)n2Cc2ccc(Cl)cc2)n(C)c1=O	3.61*
CSc1ccccc1Cn1c(=O)c2[nH]cnc2n(-c2ccccc2C)c1=O	-0.12
C=CCn1c(SCC(C)=O)nnc1-c1ccc2ncccc2c1	-1.47
CC(C)n1c2ccccc2c2ccccc21	0.68
Nc1nc(NC(=O)CCCC(=O)O)nn1-c1ccccc1	15.8*
CN1CCN(C(c2ccccc2)c2ccccc2)CC1	0.13
CCOc1ccc(-c2nc3cc(N)ccc3o2)cc1	1.51
COc1ccccc1NC(=O)Nc1c(SC)nsc1SC	-0.75
CCOC(=O)C1=C(C)Nc2nnnn2C1c1cc(Br)ccc1OC (centres undefined)	47.5*
O=C(c1cnc2cc(-c3ccccc3)nn2c1)c1ccccc1O	-1.49
CC(CN(C)C)CN1c2ccccc2Sc2ccccc21 (centres undefined)	0.42
Cn1nnnc1SCC(=O)Nc1cccc(O)c1	7.37
CS(=O)(=NS(=O)(=O)c1ccc(Cl)cc1)c1ccccc1 (centres undefined)	-1.29
CCCCNc1nc2c(c(=O)[nH]c(=O)n2C)n1CCC(C)C	2.42
Brc1cn[nH]c1/C=N/Nc1nc(-c2ccccc2)cs1	3.17*
CCOC(=O)/C(C#N)=C/Nc1nc2ccc(C)cc2s1	2.21
COc1ccc(C2N3CC4(C)CN2CC(C)(C3)C4)cc1OC (centres undefined)	1.8
SMILES	Dicer processing
O=c1cc(CSc2n[nH]c(=O)n2-c2cccnc2)c2ccc(O)cc2o1	-3.64
O=C(Nc1ccc2oc(-c3cccc(Cl)c3)nc2c1)c1ccc([N+](=O)[O-])o1	7.04
Cc1ccc(-c2cc(O)cc3sc(=O)oc23)cc1C	6.6*
CC1(c2ccncc2)NC(=O)NC1=O (centres undefined)	0.14
Cc1onc(-c2c(Cl)cccc2Cl)c1C(=O)N=S1CCC2(C1)OCCO2 (centres undefined)	-0.81
NC(=S)SC(CC(=O)c1ccccc1)c1ccsc1 (centres undefined)	-1.46
COc1cc(Cl)c(Cl)cc1Cl	-0.51
CC(=O)N/C(=C/c1ccc(Cl)c(Cl)c1)C(=O)O	-0.62
CCCN1C(=O)C(O)(CC(=O)c2cccc(-n3cccc3)c2)c2ccccc21 (centres undefined)	-0.42
O=C(NCc1ccccc1)N1CC2C=CC1C2 (centres undefined)	6.22*
